An excerpt weighted towards active compounds, which were near 3.1% of everything screened.
Vif-APOBEC3G blk – Vif-A3G binding inhibition. Q9HC16. HeLa A3G-eYFP + Vif (tagged APOBEC3G with the HIV-1 protein that degrades it), YFP fluorescence, overnight. Potency, µM (highest dose often 46.1 µM), without a hit: top-dose activity, negative = active, hits mostly inhibitors. actives 0.076% (n = 410,000); further: potency means the concentration at half of the fitted maximal effect; on the % scale 0 is the no-effect control and ±100 the full control effect; nearly all actives have a fitted effect of over 60% in size
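HeLa cells stably expressing Vif and C-terminally eYFP-tagged A3G, seeded overnight at 37 deg C, then exposed to compound by pintool overnight at 37 deg C. Rise in yellow fluorescence (Ex 488/Em 500-530, Acumen) marks blocked Vif-driven A3G degradation.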
Vif-APOBEC3F blk – Vif-A3F binding inhibition; HeLa A3F-eYFP + Vif (tagged APOBEC3F with the HIV-1 protein that degrades it), YFP fluorescence increase; Potency, µM (series often up to 46.1 µM), without a hit: at the highest dose activity, negative = active; actives 0.2% (n = 390,000); AID 602313; further: potency means the concentration at half of the fitted maximal effect; % of control where 0% means no effect; nearly all actives have a fitted effect of over 65% in size
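HeLa cells stably expressing Vif plus C-terminally eYFP-tagged A3F were seeded, incubated overnight at 37 deg C, dosed with compound, incubated overnight again at 37 deg C. Yellow fluorescence (Ex 488/Em 500-530) reported blocked Vif-mediated A3F-eYFP degradation.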
PLK1 PBD inh – inhibitors of human PLK1 polo-box domain binding; actives 2.8% (n = 360,000); Plk1 PBD binding of FITC phosphopeptide, fluorescence polarization; Potency, µM, for inactives: max response, negative = inhibition, actives largely listed as inhibitors; further: potency means the concentration at half of the fitted maximal effect; series mostly up to about 57 µM; on the % scale 0 is the no-effect control and ±100 the full control effect; nearly all actives have a fitted effect of over 65% in size
VDR inhibitor – blocks the human vitamin D receptor; P11473; VDR-SRC2-3 peptide fluorescence polarization, 2 h; Potency, µM, for the others: max response, negative = inhibition, hits mostly inhibitors; actives 0.93% (n = 400,000); AID 504847; further: potency means the concentration at half of the fitted maximal effect; on the % scale 0 is the no-effect control and ±100 the full control effect
Target sequence (P11473 whole entry, looked up): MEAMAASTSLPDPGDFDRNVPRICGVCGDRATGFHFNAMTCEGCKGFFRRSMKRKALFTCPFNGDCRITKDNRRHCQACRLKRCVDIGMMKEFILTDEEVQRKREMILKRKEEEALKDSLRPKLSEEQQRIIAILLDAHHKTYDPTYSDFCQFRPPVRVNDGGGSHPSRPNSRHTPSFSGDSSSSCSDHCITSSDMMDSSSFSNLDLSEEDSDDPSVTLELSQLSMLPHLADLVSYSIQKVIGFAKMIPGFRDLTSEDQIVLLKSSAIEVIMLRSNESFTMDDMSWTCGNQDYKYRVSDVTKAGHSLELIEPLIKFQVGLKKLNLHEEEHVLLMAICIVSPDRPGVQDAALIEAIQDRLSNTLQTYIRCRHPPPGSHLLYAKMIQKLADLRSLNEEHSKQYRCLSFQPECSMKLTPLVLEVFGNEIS
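The screen uses fluorescence polarization to detect compounds that interfere with recruitment of the SRC2-3 coactivator peptide to VDR; plates are read after 2 h at room temperature.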
TSHR antagonist – antagonists of human thyroid stimulating hormone receptor; activity change, negative = inhibition, % at 11.5 µM; TSHR-expressing cells, TSH-stimulated cAMP HTRF, 2 h; stronger effect = lower value; actives 0.2% (n = 330,000); AID 504810;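 active means activity change below a set negative limit, meaning inhibition stronger than a set level, cut at about -70% in these data; inconclusive means activity change between two set negative limits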; further: on the % scale 0 is the no-effect control and ±100 the full control effect
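Freshly harvested TSHR cells receive pin-tooled compound, then EC80 TSH at 4nM final. After 2 hours at 37 deg C, antibody in lysis buffer and cAMP-d2 are added; 30 minutes at ambient temperature precede the HTRF read.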
Active calls of the source: *; ? = inconclusive; · = no result shown; ! = not active in a repeat. Unless noted, the call rests on the fitted dose curve; in most records, active means well fitted curve in the direction sought with a large enough effect; inconclusive means small, poorly fitted or top-dose-only effect, or another doubt; inactive means no such curve, though single readings can be large; an effect the other way counts as inactive or inconclusive.

SMILES	Vif-APOBEC3G blk	Vif-APOBEC3F blk	PLK1 PBD inh	VDR inhibitor	TSHR antagonist
CSc1nc(O)c(C(c2ccc(OC(C)C)cc2)c2c(O)nc(SC)[nH]c2=O)c(=O)[nH]1	-2%	-9%	11µM*	22µM*	·
C=C1CCN(C(C)C(=O)OCc2cccc(C)c2)S(=O)(=O)c2ccccc21 (stereo not drawn)	0%	·	·	3%	·
COc1cc2c(cc1OC)C(c1ccc(F)cc1)N(c1ccccc1)C(=O)C2 (stereo not drawn)	-1%	1%	·	5%	·
CCCc1nc2c(s1)CCc1onc(-c3ccc(Cl)cc3)c1-2	1%	1%	-10%	-14%	-2
O=C1/C(=C/c2cccnc2)CC/C1=C\c1cccnc1	0%	?	-12%	-5%	-11
CN1C/C(=C/c2ccncc2)C(=O)/C(=C/c2ccncc2)C1	4%	?	-9%	-7%	17
CCOC(=O)c1c(/N=C/N(C)C)sc(C)c1C	1%	-2%	-11%	-9%	-4
Cc1ccc(S(=O)(=O)N2C(c3ccc(Cl)c(Cl)c3)CC=C(C(=O)O)C2c2ccc(Cl)cc2)cc1 (stereo not drawn)	·	·	27µM*	·	·
Cc1cccc(CNc2ncnc3ccc(-c4cccc(NS(C)(=O)=O)c4)cc23)c1	·	·	·	-7%	·
CC[C@H](C)[C@H](NC(=O)[C@H](CCC(=O)O)NC(=O)CNC(=O)[C@@H](NC(=O)[C@@H]1CCCN1C(=O)[C@@H](NC(=O)[C@@H]1CCCN1C(=O)[C@@H]1CCCN1C(=O)[C@H](CC(N)=O)NC(=O)[C@H](CC(N)=O)NC(=O)[C@@H](NC(=O)[C@H](CCSC)NC(=O)[C@H](Cc1c[nH]c2ccccc12)NC(=O)CNC(=O)[C@@H](NC(=O)[C@H](CCC(N)=O)NC(=O)[C@@H](N)CCC(=O)O)[C@@H](C)CC)[C@@H](C)O)[C@@H](C)CC)C(C)C)C(=O)O	·	·	·	1%	·
NNc1ccc(Cl)c(C(=O)O)c1	1%	-11%	30µM*	-28%	0
CCOC(=O)c1c(NC(=O)CSc2nc3ccc(OC)cc3[nH]2)sc2c1CC(C)(C)NC2(C)C	?	25µM*	1%	-2%	-2
CC(=O)Nc1nc(-c2cccc3ccccc23)cs1	-3%	-17%	3.8µM*	25µM*	-16
Cn1nc(C(F)(F)F)c(-c2cccc(C(F)(F)F)c2)c1NC(=O)CSCC(=O)O	3%	-3%	-5%	-20%	-74*
CCC(CC)C(=O)Nc1cc(OC)c(OC)cc1C(=O)O	0%	-6%	19µM*	-15%	4
O=C(Sc1n[nH]c(=O)[nH]c1=O)c1ccccc1	-3%	-6%	5.3µM*	?	·
O=C1CC(N(O)C2CC(=O)N(Cc3ccccc3)C2=O)C(=O)N1Cc1ccccc1 (stereo not drawn)	1%	-4%	24µM*	?	8
Cc1ccc(-c2ccc(/C=C3/NC(=O)NC3=O)o2)cc1[N+](=O)[O-]	-9%	-12%	-6%	8%	-8
CC(C)c1nc2n(n1)C1(CCCCC1)[C@@H]1CCCC[C@@H]1N2	3%	2%	·	15%	·
CC(=O)Nc1ccc(S(=O)(=O)Nc2nc3ccccc3nc2Nc2ccc3ccccc3c2)cc1	-14%	?	24µM*	4%	-24
CCOC(=O)c1c(S(=O)(=O)NCC(=O)Nc2cccc(C)c2C)c(C)n(C)c1C	2%	5%	-4%	-1%	-112*
CCNc1ncc2nc(-c3ccc(F)cc3)c(=O)n(Cc3ccc(F)cc3)c2n1	·	·	·	-4%	·
OCC1=C[C@@H](O)[C@@H]2C=CO[C@@H](OC3O[C@H](CO)[C@@H](O)[C@H](O)[C@H]3O)[C@H]12 (stereo partly drawn)	·	·	·	4%	·
CCCC(=O)NC(=S)Nc1ccccc1C(=O)OC	0%	5%	30µM*	-17%	-6
CC[C@](N)(CCC(=O)O)C(=O)O	·	·	·	-5%	·
SMILES	Vif-APOBEC3G blk	Vif-APOBEC3F blk	PLK1 PBD inh	VDR inhibitor	TSHR antagonist
O=c1[nH]c(-c2ccc(-c3cccc(Cl)c3)o2)nc2ccccc12	3%	1%	·	-18%	-12
COc1ccc(NC(=S)Nc2ncccc2C)cc1OC	-5%	15%	-29%	-12%	-4
O=C(Cc1ccccc1)NNC(=O)c1ccc(NC(=O)c2ccccc2)cc1	9%	10%	-12%	2%	0
Oc1cc2cc(-c3csc(-c4ccc(F)cc4)n3)ccc2[nH]1	4%	·	·	·	·
CC(C)S(=O)(=O)C1=NSC2=NC(=O)/C(=C\c3ccc(-c4ccccc4)o3)C(=N)N21	-2%	-8%	30µM*	?	-86*
O=C(CCN1C(=O)C2C3C=CC(C3)C2C1=O)N1CCN(c2ccc([N+](=O)[O-])cc2)CC1 (stereo not drawn)	3%	-5%	-9%	-5%	-8
O=C(NC1CCCCCC1)C1CCC(CNS(=O)(=O)c2cccc3cccnc23)CC1 (stereo not drawn)	0%	·	·	·	·
COc1cc(Br)c(/C=C(\C#N)c2nc3ccccc3[nH]2)cc1OC	-23%	25µM*	·	-12%	·
NCCC[C@@H](CC(=O)N[C@@H]1CCNC[C@H]1C(=O)N[C@H](CC(=O)N[C@@H](CCC(=O)O)CC(=O)O)Cc1c[nH]c2ccccc12)NC(=O)C[C@H](Cc1c[nH]c2ccccc12)NC(=O)[C@@H]1CNCC[C@H]1N	·	·	·	2%	·
COc1ccc(-n2nc(C(=O)NCC(=O)NCCCN3CCN(C)CC3)c3ccccc3c2=O)cc1	1%	-4%	3%	-4%	-100*
CCOC(=O)N1CCC(NC(=O)c2ccc(Cl)cc2)CC1	-3%	0%	2%	7%	-7
COc1cc(/C=C/C(=O)Nc2nnc(C(C)(C)C)s2)cc(OC)c1OC	0%	-8%	24µM*	-19%	-6
O=c1c(C(c2ccc(F)cc2)c2c(O)nc3n(c2=O)CCS3)c(O)nc2n1CCS2	1%	-2%	19µM*	?	7
CN1CCc2cccc3c2[C@@H]1Cc1ccc(O)c(O)c1-3	-4%	-1%	?	32µM*!	-10
O/C(=C\c1ccc2ccccc2n1)c1ccncc1	-25%	-21%	0%	1%	-6
